Tests used:
Experiment in all cases: thermal shift delta Tm vs DMSO control; higher = stronger stabilization (binding)
Details in all cases: 12.5 µM; protein concentration 2 µM
[1] = tested on: LOC_OS01G57100-cb003
Outline: (§1)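 Purified, E. coli-expressed rice kinase domain constructs were tested by differential scanning fluorimetry in 96-well plates: 19.5 μl of 2 μM kinase in 100 mM potassium phosphate pH 7.5, 150 mM NaCl, 10% glycerol, 5 × SYPRO Orange, plus compound in DMSO. Fluorescence was read from 25°C to 95°C at 0.05°C/s. Melting temperatures came from Boltzmann fits, and the shift is the triplicate mean relative to protein with DMSO alone.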

[2] = tested on: LOC_OS01G60330-cb001
Outline: as §1

[3] = tested on: LOC_OS01G60700-cb002
Outline: as §1

[4] = tested on: LOC_OS01G63280-cb003
Outline: as §1

[5] = tested on: LOC_OS01G67340-cb003
Outline: as §1

[6] = tested on: LOC_OS01G70970-cb002
Outline: as §1

[7] = tested on: LOC_OS02G07810-cb001
Outline: as §1

[8] = tested on: LOC_OS02G08530-cb003
Outline: as §1

[9] = tested on: LOC_OS02G14120-cb001
Outline: as §1

[10] = tested on: LOC_OS02G17970-cb001
Outline: as §1

Row | SMILES | thermal shift delta Tm [1] [°C] | thermal shift delta Tm [2] [°C] | thermal shift delta Tm [3] [°C] | thermal shift delta Tm [4] [°C] | thermal shift delta Tm [5] [°C] | thermal shift delta Tm [6] [°C] | thermal shift delta Tm [7] [°C] | thermal shift delta Tm [8] [°C] | thermal shift delta Tm [9] [°C] | thermal shift delta Tm [10] [°C]
1 | CCCCCCCCCC(=O)CC(O)S(=O)(=O)O (centres undefined) [Sodium Houttuyfonate] | 1.15 | 0.04 | 0.03 | 0.07 | 0.28 | 0.09 | 0.29 | 0.25 | -0.08 | 1.73
2 | C[C@@H](Oc1cc(-n2cnc3ccc(CN4CCN(C)CC4)cc32)sc1C(N)=O)c1ccccc1C(F)(F)F | 0.34 | 0.7 | 0.72 | 0.17 | 0.69 | 0.44 | 1.22 | 3.01 | -0.04 | 0.25
3 | CCOC(=O)c1cnc2ccc(-c3cncc(NS(=O)(=O)c4ccccc4)c3)cn12 | 2.2 | 0.95 | 1.04 | 0.47 | 0.76 | 0.2 | 1.1 | 1.79 | -0.08 | 0.87
4 | C=C(C)[C@@H]1CC[C@]2(C)CC[C@]3(C)[C@H](CC[C@@H]4[C@@]5(C)CC[C@H](O)C(C)(C)[C@@H]5CC[C@]43C)[C@@H]12 [Lupeol] | 0.67 | -0.59 | 0.65 | 0.13 | 0.51 | -0.32 | 1 | 0.21 | -0.18 | -0.66
5 | COc1cc(OC)cc(N(CCNC(C)C)c2ccc3ncc(-c4cnn(C)c4)nc3c2)c1 | 1.85 | 0.09 | 0.12 | 0.43 | 0.07 | 0.6 | -0.54 | 0.61 | 2.34 | -0.45
6 | Cc1ccc(S(=O)(=O)/C=C/C#N)cc1 | 3.66 | -1.26 | -1.01 | -3.09 | -0.5 | -2.73 | 0.83 | 1.24 | -1.26 | 0.99
7 | O=C1Nc2ccc(I)cc2/C1=C/c1cc(Br)c(O)c(Br)c1 | 7.97 | 7.94 | 2.48 |  |  | 2.79 | 3.4 | 4.19 | 5.66 | 3.87
8 | O=c1[nH]nc(Sc2ncc([N+](=O)[O-])s2)n1-c1ccc2c(c1)OCCO2 | 6.97 | 0 | 4.73 |  | -6.49 | -7.96 | 1.41 | 1.83 |  | 3.38
9 | Cc1nc2c(-c3cnc(N)nc3)nc(N3CCOCC3)nc2n1C(C)C | 1.43 | 0.31 | 1.66 | 0.78 | 0.22 |  | 1.23 | 1.18 | 0.05 | 2.41
10 | O=c1c(O)c(-c2cc(O)c(O)c(O)c2)oc2cc(O)cc(O)c12 [Myricetin] | 7.25 | 8.95 | -2.19 |  | 2.79 | 2.23 | 2.22 | 2.57 | 2.73 | 5.74
11 | Cc1ncc(CO)c(CO)c1O [Pyridoxine] | -0.85 | -0.2 | -0.29 | -0.26 | 0.08 | 0.33 | -0.63 | 0.26 | 0.41 | 0.66
